This is part of a sample that, as a whole, favours compounds with a hit. Of some 79,000 tested, about 15% had one in any assay. Unmarked numbers belong to inactive results. Calls of active or inactive are those of the source. Cut-off read from the data, not from the text of the source: active = growth inhibition above about 70%; inactive = the rest.
Key:
[1] = NCI Yeast Anticancer Drug Screen. Data for the rad50 strain (AID 155);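 note: 0% = growth of vehicle-only cultures of the same strain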; conditions: S. cerevisiae rad50 strain growth inhibition, stronger effect = higher value
Outline: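 Cells are treated with compound, grown, and their growth is then scored against vehicle-only cultures of the same repair-deficient yeast strain.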

[2] = NCI Yeast Anticancer Drug Screen. Data for the mec2-1 strain (AID 157); conditions: S. cerevisiae mec2-1 strain, stronger effect = higher value
Outline: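 Yeast mec2-1 mutant treated with compound. Readout: growth inhibition vs vehicle controls.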

[3] = NCI Yeast Anticancer Drug Screen. Data for the sgs1 mgt1 strain (AID 161);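 note: 0% = growth of cultures given vehicle only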; conditions: S. cerevisiae sgs1 mgt1 strain, stronger effect = higher value
Outline: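 Inhibition of yeast growth, normalised to vehicle-treated controls, is reported for a strain bearing genetic alterations in DNA damage repair.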

[4] = NCI Yeast Anticancer Drug Screen. Data for the cln2 rad14 strain (AID 165);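 note: 0% = growth equal to vehicle treated cultures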; conditions: S. cerevisiae cln2 rad14 strain, stronger effect = higher value
Outline: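 cln2 rad14 yeast strain; compound exposure; growth inhibition read vs vehicle controls.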

[5] = NCI Yeast Anticancer Drug Screen. Data for the bub3 strain (AID 167); conditions: S. cerevisiae bub3 mutant strain, stronger effect = higher value
Outline: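 Part of a panel of yeast mutants defective in DNA damage repair or cell cycle regulation. Each strain is grown with compound, and inhibition is calculated relative to solvent-treated cultures.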

[6] = NCI Yeast Anticancer Drug Screen. Data for the mlh1 rad18 strain (AID 175); conditions: S. cerevisiae mlh1 rad18 strain growth inhibition, stronger effect = higher value
Outline: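 Yeast w/ defined DNA-repair lesions; compound exposure; growth vs vehicle controls → % inhibition.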

[7] = at 5.0 µM (retest, dose inferred, filed as 0.5)
[8] = at 50.0 µM (retest, dose inferred, filed as 5.0)

| Structure (SMILES) | growth inhibition [1, 7] | growth inhibition [1, 8] | growth inhibition ([1]; at 50.0 µM) | growth inhibition [2, 7] | growth inhibition [2, 8] | growth inhibition ([2]; at 50.0 µM) | growth inhibition [3, 7] | growth inhibition [3, 8] | growth inhibition ([3]; at 50.0 µM) | growth inhibition [4, 7] | growth inhibition [4, 8] | growth inhibition ([4]; at 50.0 µM) | growth inhibition [5, 7] | growth inhibition [5, 8] | growth inhibition ([5]; at 50.0 µM) | growth inhibition [6, 7] | growth inhibition [6, 8] | growth inhibition ([6]; at 50.0 µM) |
| --- | --- | --- | --- | --- | --- | --- | --- | --- | --- | --- | --- | --- | --- | --- | --- | --- | --- | --- |
| CCC(CC)(c1ccc(C)cc1)c1ccc(C)cc1 | -12% | 99% (active) | 99.5% (active) | -10% | 99% (active) | 99.2% (active) | -6% | 99% (active) | 98.8% (active) | -80% | 99% (active) | 77.2% (active) | 22% | -55% | 92.3% (active) | 7% | 99% (active) | 99.6% (active) |
| CN(C)Cc1ccc(C(C)(C)C)cc1-c1cc(C(C)(C)C)ccc1CN(C)C | 7% | 3% | 1.6% | 7% | -4% | 1.8% | -10% | 2% | -32.4% | 26% | -17% | -40.5% | -27% | -16% | -30.8% | -6% | -9% | 11.9% |
| COc1cc(C(=O)C=[N+]=[N-])c([N+](=O)[O-])c(OC)c1OC | 12% | 77% (active) | 63.2% | 22% | 91% (active) | 90.8% (active) | 19% | 92% (active) | 91.8% (active) | 11% | 51% | 41.9% | 9% | 67% | 93.2% (active) | 8% | 89% (active) | 94.4% (active) |
| c1cc[c]([Sn]([O]c2cccc3cccnc23)([c]2ccccc2)[c]2ccccc2)cc1 | 99% (active) | 21% | 89.5% (active) | 100% (active) | 10% | 92.2% (active) | 100% (active) | 30% | 89.6% (active) | 99% (active) | 11% | 85.8% (active) | 99% (active) | 63% | 90.8% (active) | 100% (active) | 14% | 93% (active) |
| O=C(O)Cc1c(-c2noc(-c3ccccc3)c2CC(=O)O)noc1-c1ccccc1 | -10% | -3% | 28.5% | 8% | -2% | 46.8% | -16% | -8% | 26.6% | 1% | -10% | 58.4% | -7% | 0% | 97.1% (active) | 4% | -9% | 40.1% |
| CC(=O)Nc1[c-]cccc1.CC(=O)Nc1[c-]cccc1.CC(=O)O.CC(=O)O.[Pd].[Pd] | 2% | 31% | 79.8% (active) | -1% | 51% | 87.2% (active) | 17% | 89% (active) | 92.5% (active) | -7% | 25% | 45.1% | -4% | 31% | 58.7% | -1% | 55% | 95.8% (active) |
| C/C=C/C=C/C(=O)Nc1ccc([N+](=O)[O-])cc1 | 0% | 53% | 39.8% | -5% | 39% | -0.4% | -1% | 74% (active) | 87% (active) | -9% | 16% | 10.7% | 0% | 63% | 36.4% | 0% | 32% | 32.4% |
| Cc1cc(O)c(/C=N/C(=S)Nc2ccc(S(N)(=O)=O)cc2)c(=O)o1 | 17% | 42% | -24.4% | 13% | 32% | 4.9% | 19% | 57% | -10.2% | 8% | 39% | -6.55% | 31% | 56% | 1.45% | 9% | 44% | -33.1% |
| CC(=O)Oc1c([N+](=O)[O-])cc(-c2ccccc2)cc1[N+](=O)[O-] | 18% | 99% (active) | 78.2% (active) | 20% | 100% (active) | 56.1% | 21% | 99% (active) | 66.3% | 9% | 99% (active) | 47.5% | 21% | 99% (active) | 62.1% | 6% | 99% (active) | 84.6% (active) |
| CC(C(O)Cc1ccccc1)N(C)N=Nc1ccc([N+](=O)[O-])cc1 (configuration not stated) | 35% | 84% (active) | 64.3% | 18% | 59% | 61.6% | 24% | 91% (active) | 85.7% (active) | 21% | 86% (active) | 28.3% | 23% | 92% (active) | 72.7% (active) | 51% | 89% (active) | 78.5% (active) |
| CCCCCCCCCCCCCCCCCC[n+]1ccc(C(C)CC)cc1 (configuration not stated) | 1% | 96% (active) | 99.3% (active) | 12% | 98% (active) | 99.6% (active) | 18% | 97% (active) | 99.2% (active) | 16% | 87% (active) | 99.1% (active) | 29% | 96% (active) | 99.2% (active) | 6% | 97% (active) | 99.2% (active) |
| CC1CCN(SSc2nc3ccccc3s2)CC1 | 31% | 91% (active) | 28.4% | 36% | 94% (active) | 80.5% (active) | 51% | 96% (active) | 77.4% (active) | 44% | 70% (active) | 21.4% | 61% | 97% (active) | 82% (active) | 30% | 73% (active) | 79% (active) |
| COc1ccc(/C=C2\N=C(c3ccco3)OC2=O)cc1Br | 16% | 2% | -4.8% | -17% | -4% | 5.85% | -1% | 12% | 11% | 30% | 22% | 4.8% | 5% | 13% | 27.1% | -7% | -32% | 5.65% |
| N#CS/C(C(Cl)=C(Cl)Cl)=C(/Cl)[N+](=O)[O-] | 99% (active) | 100% (active) | 88.8% (active) | 99% (active) | 100% (active) | 92% (active) | 99% (active) | 99% (active) | 85.9% (active) | 99% (active) | 99% (active) | 89.5% (active) | 99% (active) | 100% (active) | 90% (active) | 99% (active) | 99% (active) | 84% (active) |
| Nc1ccc2ccccc2c1N=Nc1ccccc1 | 6% | 97% (active) | 98.3% (active) | 0% | 99% (active) | 99% (active) | 3% | 98% (active) | 99.1% (active) | -8% | 96% (active) | 96.6% (active) | 0% | 98% (active) | 98.5% (active) | 2% | 92% (active) | 97.6% (active) |
| Cc1nc2c(O)c3c(c(O)c2nc1C)C1C=CC3CC1 | 30% | 83% (active) | 64% | 16% | 89% (active) | 66.2% | 30% | 84% (active) | 77.5% (active) | 22% | 30% | 14.2% | 39% | 91% (active) | 84.7% (active) | 20% | 82% (active) | 14.2% |
| CC(=O)c1ccc2c(c1)CC1(C2)Cc2cc3c(c(C(=O)O)c2C1)CCC3 (configuration not stated) | 0% | 95% (active) | 90.3% (active) | 10% | 95% (active) | 90.1% (active) | 34% | 99% (active) | 94.5% (active) | -3% | 95% (active) | 95% (active) | 1% | 95% (active) | 85.8% (active) | 15% | 97% (active) | 88.6% (active) |
| O=C(Nc1ccc(C2=NCCN2)cc1)c1cc(C(=O)Nc2ccc(C3=NCCN3)cc2)cc(C(=O)Nc2ccc(C3=NCCN3)cc2)c1 | 37% | 96% (active) | 99% (active) | 5% | 94% (active) | 99% (active) | 16% | 95% (active) | 98.8% (active) | 13% | 62% | 90.1% (active) | 23% | 99% (active) | 98.8% (active) | 25% | 98% (active) | 99% (active) |
| NNC(=S)N/N=C(\CC1OC(=O)c2ccccc21)c1ccccc1O (configuration not stated) | 6% | -3% | 80.1% (active) | -12% | -17% | 60.2% | 22% | 7% | 56.1% | 11% | 4% | 32% | -9% | 13% | 58.1% | -43% | -27% | 84.2% (active) |

— PubChem BioAssay (NCI)
